For 26 compounds, activation results are on record in PubChem BioAssay AID567 (The Scripps Research Institute Molecular Screening Center, 2006).

In all, about 65,000 compounds went through this assay and about 370 (0.57%) were called active. This excerpt belongs to a sample that is enriched for actives. A number with no mark means an inactive call.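 How the source made its calls: active means activation above the screen-wide mean activation plus 3 SD (cut at about 19% in these data); inactive means the rest.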

This assay deals with 5-hydroxytryptamine receptor 1A (Homo sapiens) (UniProt P08908). Nature of the assay: human 5-HT1a receptor agonists, primary screen, cell-based, CHO, Ga15 NFAT-bla reporter (AID 567).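 Further: 0% = DMSO wells and 100% = 5-CT at EC100.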 To be noted: CHO 5-HT1a Ga15 NFAT-bla reporter, FRET ratio; at 10 µM; hits give high values; 0% basal, 100% maximal reference agonist.
5-hydroxytryptamine receptor 1A (Homo sapiens), sequence (P08908 whole entry, looked up): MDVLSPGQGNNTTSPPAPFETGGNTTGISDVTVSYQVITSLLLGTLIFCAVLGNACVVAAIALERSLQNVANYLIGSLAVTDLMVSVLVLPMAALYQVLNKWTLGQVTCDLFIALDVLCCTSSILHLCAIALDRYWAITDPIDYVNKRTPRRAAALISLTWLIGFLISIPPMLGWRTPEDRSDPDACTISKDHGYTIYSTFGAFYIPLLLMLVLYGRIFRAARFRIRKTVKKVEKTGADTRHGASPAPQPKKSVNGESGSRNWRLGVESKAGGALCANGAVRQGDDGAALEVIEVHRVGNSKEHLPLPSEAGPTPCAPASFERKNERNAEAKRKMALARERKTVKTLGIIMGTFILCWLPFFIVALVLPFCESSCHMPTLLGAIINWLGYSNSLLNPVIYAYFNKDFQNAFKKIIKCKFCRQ
With `Cc1nonc1OCCn1nnnc1N`, the activation was 0.59%.

Turning to `Cc1ccc2c(c1)NCC(C(=O)NC1CCC(C)CC1)O2` (stereo unspecified), the activation is -2.41%. The figure for `COc1ccc(-c2nnc(SCC(=O)NC3CCCCC3)o2)cc1OC` is -1.36%.

For the compound `COc1ccc(CC(NC(C)=O)C(=O)NC2CCN(C(=O)Nc3ccc(C#N)cc3)CC2)cc1OC` (stereo unspecified), the activation is 0.53%. The figure for `COc1cccc2c(=O)n(CC(=O)N3CCCCCC3)ccc12` is -2.41%; for `COC(=O)c1ccc(Oc2nc(Nc3ccc(F)cc3)nc(N3CCCC3)n2)cc1` it is 0.02%. The figure for `Fc1cnc(N2CCOCC2)nc1NCc1ccccc1` is -1.58%; for `Cc1ccc(C(=O)N(CN2CCCC2=O)c2ccc(F)cc2)cc1` it is -4.03%. The value for `O=C(COc1ccccc1)NCCc1nc2ccccc2[nH]1` was 2.44%; that for `CCCS(=O)(=O)Nc1c(C(=O)O)[nH]c2ccccc12` was -2.21%. On to `COc1ccc(NC(C)=O)cc1NC(=O)CN1CCN(c2ccccn2)CC1`, for which the activation is -1.16%.

On to `Cc1ccc(C(c2sc3nc(C)nn3c2O)N2CCN(c3ccccc3)CC2)cc1` (stereo unspecified), for which the activation was 1%. The value for `O=C(CSc1ncccn1)NCCc1ccccc1` was 0.69%; that for `COC(=O)C1=CN(C)C=C(C(=O)OC)C1c1ccc(Cl)cc1Cl` was 13.7%. In the case of `CCCNS(=O)(=O)c1ccc(CCC(=O)NCc2cccnc2)cc1`, the activation was 0.51%. The figure for `c1ccc2cc(OCCN3CCCC3)ccc2c1` is -1%; for `CN(c1nc2ccccc2n2c(-c3ccco3)nnc12)S(=O)(=O)c1ccccc1` it is 0.58%. For `Cc1ccc(Oc2ccc(N)cc2)cc1`, the activation was 61.2% (active).

Turning to `O=C(CCn1c(=O)[nH]c2ccccc2c1=O)NCCCN1CCN(c2cccc(Cl)c2)CC1`, the activation was 21.7% (active). The figure for `Cc1c(NC(=O)C(C)OC(=O)c2cc3c4ccccc4n(C)c3s2)c(=O)n(-c2ccccc2)n1C` (stereo unspecified) is 1.13%. The value for `Cn1c(C(=O)NCCCN2CCN(c3cccc(Cl)c3)CC2)cc2c(=O)n(C)c3ccccc3c21` was 36.5% (active). The value for `CCCOC(=O)c1cc2ccccc2oc1=O` was -1.25%. As to `Cc1cnc(NC(=O)CSc2nnc(-c3ccc(Cl)cc3Cl)n2N)s1`, the activation was -1.25%. The figure for `O=C(Nc1ccc(Cl)cn1)c1cnn2cccnc12` is 193% (active); for `CCc1c(C)nc2cc(-c3cccs3)[nH]n2c1=O` it is -3.62%; for `Fc1ccc(Cn2nnnc2C(c2cccs2)N2CCCCCC2)cc1` (stereo unspecified) it is -2.4%.
